Bioassay records deposited in PubChem by Broad Institute.
DUX4 inh = DUX4-mediated transcription inhibition. 293T-iDUX4 ZSCAN4-Gaussia luciferase reporter, 24 h; active compounds read low. AID 1224904. hit rate 0.8% among 37,000. activity change, negative = inhibition, % (concentration not given with the values);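 active = mean inhibition of at least 10% in the main channel, exceeding the control channel by a set limit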
A number is an active result; i = inactive. Many of the other results were omitted from the sample, so hits are more common in it than they were.

SMILES	DUX4 inh
COCC(=O)N1[C@@H](CO)[C@H](c2ccc(-c3cccc(OC)c3)cc2)C12CN(C(C)=O)C2	i
COc1ccc(C#Cc2ccc([C@H]3[C@@H](CO)N4CCCCN(Cc5ccncc5)C[C@H]34)cc2)cc1	-32
Cc1ccccc1S(=O)(=O)N1CCCCN2[C@H](CO)[C@@H](c3ccc(-c4cccc(F)c4)cc3)[C@@H]2C1	-20
C[C@H]1CN([C@@H](C)CO)C(=O)CCCn2nncc2CO[C@@H]1CN(C)Cc1ccc(C(F)(F)F)cc1	i
CC(C)NC(=O)N[C@H]1CC[C@@H](CC(=O)NC2Cc3ccccc3C2)O[C@@H]1CO	i
OC[C@@H]1[C@H](c2ccc(C#Cc3ccccc3F)cc2)[C@@H]2CN(CC3CCOCC3)CCCCN12	i
COc1cccc(S(=O)(=O)N2CCCCN3[C@@H](CO)[C@@H](c4ccc(C#CC5CC5)cc4)[C@@H]3C2)c1	i
CCC(=O)N1[C@H](C(=O)N[C@@H](C)c2ccccc2)[C@@H](CO)[C@@H]2Cn3c(cccc3=O)[C@@H]21	i
Cc1ccccc1-c1ccc([C@@H]2[C@@H](CO)N3CCCCN(S(=O)(=O)Cc4ccccc4)C[C@H]23)cc1	-45
COc1ccc(C#Cc2ccc([C@H]3[C@H]4CN(C(=O)Nc5ccccc5F)CCCCN4[C@H]3CO)cc2)cc1	i
C[C@@H]1CN([C@@H](C)CO)C(=O)CCCn2nncc2CO[C@H]1CN(C)Cc1ccc(C(=O)Nc2ccccc2N)cc1	-25
C/C=C/c1ccc([C@@H]2[C@@H](CO)N3CCCCN(S(=O)(=O)c4ccc(F)cc4)C[C@H]23)cc1	i
Cc1ccc(S(=O)(=O)N[C@H]2C=C[C@@H](CC(=O)NC3CCCCC3)O[C@H]2CO)cc1	i
O=C(c1ccccn1)N1C[C@@H]2[C@H](c3ccccc31)[C@H](CO)N2C(=O)Cc1ccccc1	i
CC(=O)N1CCCCN2[C@H](CO)[C@@H](c3ccc(C#Cc4ccccc4F)cc3)[C@H]2C1	i
O=C(NC[C@H]1N[C@H](CO)[C@@H]1c1ccc(-c2ccccc2F)cc1)c1ccccc1	i
C[C@@H]1CN([C@H](C)CO)C(=O)c2c(c3ccccc3n2C)-c2ccccc2CO[C@@H]1CN(C)Cc1ccncc1	i
C/C=C/c1ccc([C@H]2[C@@H](CO)N(Cc3cccnc3)C23CN(C(=O)CC)C3)cc1	i
CN(C)C(=O)c1cccc(-c2ccc([C@@H]3[C@@H](CO)N4CCCCN(C(=O)C5CCC5)C[C@H]34)cc2)c1	i
C[C@H](CO)N1C[C@H](C)[C@H](CN(C)S(=O)(=O)c2cccc(F)c2)OCc2ccccc2-c2ccccc2C1=O	-21
CCC(=O)N1CC2(CN[C@@H](CO)c3c2c2ccc(OC)cc2n3C)C1	i
COc1ccc2c3c(n(C)c2c1)[C@@H](CO)N(S(C)(=O)=O)CC31CCN(CC2CCCCC2)CC1	-21
Cc1cccc(-c2ccc([C@H]3[C@H]4CN(CCC(F)(F)F)CCCCN4[C@H]3CO)cc2)c1	-49
O=C(NC1CCCCC1)[C@@H]1[C@@H](CO)[C@@H]2Cn3c(cccc3=O)[C@@H]2N1CC1CCOCC1	i
CC(=O)N1CC(=O)N2[C@H](CO)[C@@H](c3ccc(C#CC(C)C)cc3)[C@H]2C1	i
SMILES	DUX4 inh
COc1cccc(NC(=O)N2CC(=O)N3[C@H](CO)[C@@H](c4ccc(C#CC5CCCCC5)cc4)[C@@H]3C2)c1	i
O=C(c1ccncc1)N1CC[C@@H]2[C@H](CO)Nc3ccc(-c4ccccc4)cc3[C@@H]21	i
C/C=C/c1ccc([C@H]2[C@@H](CO)N3CCCCN(C(=O)Nc4ccc(F)cc4)C[C@@H]23)cc1	i
CCCC(=O)N1CCC2(CC1)CN(Cc1ccc(Cl)cc1)[C@@H](CO)c1[nH]c3cc(OC)ccc3c12	-50
CN1CCCCN2[C@H](CO)[C@H](c3ccc(C#CC4(O)CCCC4)cc3)[C@@H]2C1	i
OC[C@H]1[C@@H](c2ccc(C#Cc3ccccc3F)cc2)[C@H]2CN(Cc3cncnc3)CCCCN21	i
CCS(=O)(=O)N1CC2(CN(Cc3ccc4c(c3)OCO4)[C@@H](CO)c3[nH]c4cc(OC)ccc4c32)C1	i
Cn1cnc(S(=O)(=O)N2CCCCN3[C@H](CO)[C@H](c4ccc(-c5cccc(F)c5)cc4)[C@H]3C2)c1	i
O=C(NCCCN1CCOCC1)[C@H]1[C@H](CO)[C@H]2Cn3c(cccc3=O)[C@@H]1N2C(=O)C1CCCCC1	i
COc1ccccc1S(=O)(=O)N(C)C[C@H]1OCc2ccccc2-c2ccccc2C(=O)N([C@@H](C)CO)C[C@@H]1C	i
O=C(c1cccc(F)c1)N1CCCCN2[C@H](CO)[C@@H](c3ccc(-c4ccccc4)cc3)[C@H]2C1	i
C/C=C/c1ccc(C2[C@H]3CNC[C@@H]2N3S(=O)(=O)c2ccc(Cl)cc2)cc1 (stereo partly specified)	i
O=C(C1CC1)N1CCCCN2[C@@H](CO)[C@H](c3ccc(-c4cccc(F)c4)cc3)[C@@H]2C1	i
CC(C)NC(=O)N1CC[C@@H]2[C@H]1c1cc(C#Cc3ccccc3)ccc1N(C)[C@@H]2CO	i
O=C(C1CC1)N1CCCCN2[C@H](CO)[C@@H](c3ccc(-c4cccc(F)c4)cc3)[C@H]2C1	i
